Most compounds without a hit are left out; they make up all but 7.4% or so of the library.
FXIa mix inh: blocks human factor XIa in pooled compound mixtures; 0.19% of 62,000 active; P03951; inhibition, % at 5 µM; purified FXIa, fluorogenic substrate;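 also: each value is inhibition by a whole ten-compound pool holding the compound; 0% = enzyme with no mixture and 100% = wells lacking enzyme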
FXIIa mix inh: factor XIIa (human) inhibition, mixture screen. AID 684. P00748. 0.2% of 62,000 active. purified FXIIa, fluorogenic substrate, pooled mixtures. inhibition, % at 5 µM;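 also: 0% = enzyme without compound and 100% = no enzyme blank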
D1 allo mod: D1 dopamine receptor (human) allosteric modulation. HEK293 D1, CRE-luciferase, dopamine EC30 potentiation; actives deviate in either direction. B-score at 10 µM. 5.9% of 58,000 active. AID 641;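 active = luminescence count or its row- and column-corrected plate score outside the 99.7% band of the plate's sample wells, on either side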
Target sequence (P21728 whole entry, looked up): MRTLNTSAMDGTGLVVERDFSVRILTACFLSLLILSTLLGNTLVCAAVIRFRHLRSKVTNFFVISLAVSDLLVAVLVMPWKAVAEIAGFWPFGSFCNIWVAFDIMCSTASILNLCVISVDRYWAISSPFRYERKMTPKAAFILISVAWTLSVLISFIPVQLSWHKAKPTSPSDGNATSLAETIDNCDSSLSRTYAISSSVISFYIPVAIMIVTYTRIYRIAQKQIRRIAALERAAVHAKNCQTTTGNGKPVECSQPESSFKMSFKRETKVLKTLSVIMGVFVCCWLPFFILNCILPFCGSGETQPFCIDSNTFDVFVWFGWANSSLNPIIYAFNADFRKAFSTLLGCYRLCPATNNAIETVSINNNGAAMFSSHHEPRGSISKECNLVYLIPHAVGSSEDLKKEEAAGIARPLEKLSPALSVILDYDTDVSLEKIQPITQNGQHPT
M1 antag: M1 muscarinic receptor (rat) antagonism. CHO-M1 cells, Fluo-4 calcium, ACh EC80 antagonist mode; active compounds read low. B-score at 10 µM. 3.4% of 64,000 active. AID 628;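 active = calcium fluorescence response, raw or row-and-column corrected B-score, differing from the plate sample mean either way at a set confidence level, mostly lower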
hDAT+cocaine: changed human dopamine transporter uptake under cocaine IC80. Q01959. AID 449768. LLC-PK1 hDAT cells, [14C]-dopamine uptake with cocaine IC80; actives deviate in either direction. 1.3% of 110,000 active. B-score at 10 µM;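 active = Z score or B-score, a plate-position-corrected score, falls beyond the plate's 99.7% confidence bounds, in either direction; inactive = both scores lie inside the 99.7% bounds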;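 also: scored against the spread of the other compound wells on the same plate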
M1 ag: M1 muscarinic receptor agonism; B-score at 10 µM; 3% of 64,000 active; CHO-M1 cells, Fluo-4 calcium fluorescence, agonist mode; active compounds read high;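 active = fluorescence rise, raw or as B-score row- and column-corrected plate score, outside the 99.7% band of its plate's samples, either direction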
M1 antag conf: confirmation of rat M1 muscarinic receptor antagonists; shares compounds with M1 antag; CHO-M1 cells, Fluo-4 calcium, ACh EC80 antagonism; active compounds read low; calcium response (max-min fluorescence) at 10 µM; 43% of 1,700 active; AID 677;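 active = calcium response below the same-plate mean of wells given acetylcholine alone at its 80%-effect dose, minus 3 SD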;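 also: raw fluorescence intensity difference in arbitrary instrument units and not normalized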
mGluR4 antag: selectivity test for M1 antagonists: human mGluR4 receptor. shares compounds with M1 antag. 0.9% of 1,700 active. CHO-mGluR4 calcium flux, Fluo-4 fluorescence, glutamate EC80; active compounds read low. fluorescence response (max-min) at 10 µM. AID 678;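 active = fluorescence response below the plate's average for near-maximal glutamate wells, less 3 SD of those wells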;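 also: raw unnormalized fluorescence span taken in the window right after glutamate addition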
The depositor's hits bear a star. Rule as the data show it, unless noted: active = inhibition above about 20% (passing the limit was not always enough); inactive = the rest.

Screening C=C(C)[C@@H]1CCC2(C(=O)O)CC[C@]3(C)[C@H](CC[C@@H]4[C@@]5(C)CCC(=O)C(C)(C)[C@@H]5CC[C@]43C)[C@@H]12 (some centres not stated) returned hDAT+cocaine 0.42.
CCOc1ccccc1NC(=O)CN(c1ccc(C)cc1)S(=O)(=O)c1c(C)n[nH]c1C was read as FXIa mix inh 3, FXIIa mix inh 8, D1 allo mod 0.34, M1 antag -2.4*, hDAT+cocaine -1.3, M1 ag -1.2, M1 antag conf 530 and mGluR4 antag 242.
`CCC1CCCCN1S(=O)(=O)c1ccc(C(=O)Nc2nnc(-c3ccccc3Cl)o2)cc1` (configuration not stated) gave FXIa mix inh 5, FXIIa mix inh 3, D1 allo mod -1.5, M1 antag -0.11, hDAT+cocaine 0.36 and M1 ag 0.061.
CCCOc1cccc(C(=O)O)c1 was read as FXIa mix inh -28, FXIIa mix inh -1, D1 allo mod -0.38, M1 antag -0.68, hDAT+cocaine -1 and M1 ag -0.11.
For Cc1cc(Cl)ccc1OCCCC(=O)N1CCN(C)CC1 the results were hDAT+cocaine 1.
For CCCn1c(SCC(=O)N2CCc3ccccc3C2)nc2c1c(=O)n(C)c(=O)n2C the results were FXIa mix inh 1, FXIIa mix inh 13, D1 allo mod 0.2, M1 antag -0.089, hDAT+cocaine -1.2 and M1 ag -0.17.
For C=CCNc1nc(N2CCCC2)nc2ccccc12 the results were FXIa mix inh -1, FXIIa mix inh 6, D1 allo mod -4.5*, M1 antag -3.4*, M1 ag -0.83, M1 antag conf 581 and mGluR4 antag 265.
O=C1c2ccccc2C(=O)N1CCOCCN1C(=O)c2ccccc2C1=O was read as FXIa mix inh 2, FXIIa mix inh -1, D1 allo mod -0.84, M1 antag -3.3*, hDAT+cocaine -1.7, M1 ag 0.45, M1 antag conf 687 and mGluR4 antag 242.
Cc1ccc(S(=O)(=O)N2CCC(C(=O)N3CCC[C@H]3C(=O)NCc3ccco3)CC2)cc1 was read as FXIa mix inh -7, FXIIa mix inh 13, D1 allo mod 0.77, M1 antag -2.2*, hDAT+cocaine -0.011, M1 ag -0.18, M1 antag conf 555* and mGluR4 antag 210.
Screening CC(C)CC(NC(=O)C1CCC(C)CC1)C(=O)Nc1ccccn1 (configuration not stated) returned FXIa mix inh 6, FXIIa mix inh -19, M1 antag -3.4*, hDAT+cocaine -0.059, M1 ag 0.014, M1 antag conf 518 and mGluR4 antag 188.
For COC(=O)c1cc(NC(=O)C2CC2)cc(C(=O)OC)c1 the results were FXIa mix inh 4, FXIIa mix inh 5, D1 allo mod -0.29, M1 antag 0.068, hDAT+cocaine 0.55 and M1 ag 2.1.
Nc1cccc2c1C(=O)N(c1ccccc1)C2=O was read as FXIa mix inh -3, FXIIa mix inh -3, D1 allo mod 2.5, M1 antag -0.37, hDAT+cocaine -0.0047 and M1 ag 70*.
`CCOC(=O)C1CCN(C(=O)Nc2ccc3c(c2)nc(C)n3C)CC1` gave FXIa mix inh 8, FXIIa mix inh -7, D1 allo mod -0.95, M1 antag 0.2, hDAT+cocaine 0.085 and M1 ag 0.55.
`CCOCCCNc1nc(=S)[nH]c2cc(OC)c(OC)cc12` gave FXIa mix inh -9, FXIIa mix inh 3, D1 allo mod -0.69, M1 antag -2.9*, hDAT+cocaine -0.024, M1 ag -0.34, M1 antag conf 550 and mGluR4 antag 206.
Screening CCCCn1cnc2sc3c(c2c1=N)CCCC3 returned FXIa mix inh 10, FXIIa mix inh -17, D1 allo mod -0.92, M1 antag -2.5*, hDAT+cocaine -0.1, M1 ag -0.66, M1 antag conf 580 and mGluR4 antag 221.
Cc1ccc(Cl)cc1N1CCN(C(c2ccc(C#N)cc2)c2nnnn2C2CCCC2)CC1 (configuration not stated) was read as FXIa mix inh 36, FXIIa mix inh 2, D1 allo mod -0.28, M1 antag -4.1*, hDAT+cocaine -0.44, M1 ag -1.2, M1 antag conf 643 and mGluR4 antag 243.

High-throughput results from PubChem.
